The source of these data is the supplement of paper PMC7530171.

Where a name gives a salt, the structure may show the parent alone. ± gives the standard deviation.

For the test, the system named is THP-1. Nature of the test: THP-1 cell loss relative to DMSO control; higher = more host cell loss (toxicity); extreme values may be limits of the assay. To be noted: 10 µM; 4 days; infection: M. tuberculosis H37Rv. The protocol: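 OICR kinase inhibitor library screened in duplicate at 10 uM against M. tuberculosis-infected THP-1 macrophages, 4 days at 37 C. THP-1 cell loss (cytotoxicity or loss of adherence) was quantified from Hoechst-stained nuclei counts by high-content imaging and normalised to the 1% DMSO control; 100 = complete loss of host cells.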
The molecule `CN(C)c1cc2c(Nc3ccc4c(cnn4Cc4ccccc4)c3)ncnc2cn1` came in with a THP-1 cell loss of 62.6 ± 18%. For `COc1cc(OC)c(/C=C/S(=O)(=O)Cc2ccc(OC)c(NCC(=O)O)c2)c(OC)c1`, the THP-1 cell loss stood at 44.7 ± 2.4%. Regarding `CCCCCCCC(=O)OCCOC(=O)CCCCCCC` [Dioctanoylglycol], the THP-1 cell loss was determined as 4.61 ± 6.5%. As for `COc1cc(/C=C(\C#N)C(N)=O)cc(CSc2nc3ccccc3s2)c1O`, the figure is 3 ± 4.2%; as for `CN(C)C[C@@H]1CCn2cc(c3ccccc32)C2=C(C(=O)NC2=O)c2cn(c3ccccc23)CCO1`, 100%. As for `CC(C)n1nc(-c2cc3cc(O)ccc3[nH]2)c2c(N)ncnc21`, the figure is 92.9 ± 10%. As for `Cc1cnc(-c2cnc(NCCNc3ccc(C#N)cn3)nc2-c2ccc(Cl)cc2Cl)[nH]1`, the figure is 13.7 ± 5%; as for `C[S+]([O-])c1ccc(-c2nc(-c3ccc(F)cc3)c(-c3ccncc3)[nH]2)cc1` (stereo not given), 22.7 ± 8.7%.

As to `CCn1c(-c2nonc2N)nc2cnc(Oc3cccc(NC(=O)c4ccc(OCCN5CCOCC5)cc4)c3)cc21`, the THP-1 cell loss was determined as 83.5 ± 23%. The molecule `Cn1c(=O)c(Oc2ccc(F)cc2F)cc2cnc(NC3CCOCC3)nc21` gave a THP-1 cell loss of 17.2 ± 6.1%. The molecule `Oc1cc(-c2nc(-c3ccccc3)[nH]c2-c2ccncc2)ccc1Cl` showed a THP-1 cell loss of 100%. For the molecule `CN(C)CCOc1ccc(-c2nc(-c3ccncc3)c(-c3ccc4c(c3)CC/C4=N\O)[nH]2)cc1`, the THP-1 cell loss was determined as 72.3 ± 11%.

As to `COc1cc(CCc2cc(NC(=O)c3ccc(N4CC(C)NC(C)C4)cc3)n[nH]2)cc(OC)c1` (stereo not given), the THP-1 cell loss worked out at 45.7 ± 11%. With `Cc1ccc(NC(=O)c2ccc(CN3CCN(C)CC3)cc2)cc1Nc1nc(-c2cccnc2)cs1` [Masitinib mesylate], the THP-1 cell loss was determined as 62.9 ± 7.5%.

Turning to `Cc1[nH]c(/C=C2\C(=O)Nc3ccc(S(=O)(=O)N(C)c4cccc(Cl)c4)cc32)c(C)c1C(=O)N1CCN(C)CC1`, the THP-1 cell loss was 65.8 ± 13%. To `Oc1cccc(-c2nc(N3CCOCC3)c3oc4ncccc4c3n2)c1` belongs 24.3 ± 3.9%; to `Cn1cc(-c2ccc3nnc(Sc4ccc5ncccc5c4)n3n2)cn1`, 10.4 ± 3.7%; to `O=c1oc2c(O)c(O)cc3c(=O)oc4c(O)c(O)cc1c4c23` [Ellagic acid], 5.06 ± 7.2%.

The molecule `CN(c1ncccc1CNc1nc(Nc2ccc3c(c2)CC(=O)N3)ncc1C(F)(F)F)S(C)(=O)=O` yielded a THP-1 cell loss of 100%. To `C#Cc1cccc(Nc2ncnc3cc(OCCOC)c(OCCOC)cc23)c1` [Erlotinib HCl] belongs 5.26 ± 7.4%; to `O=C1NC(=O)[C@@H](c2cn3c4c(cccc24)CCC3)[C@@H]1c1c[nH]c2ccccc12`, 43.4 ± 7.2%. To `C=CC(=O)Nc1cccc(Oc2nc(Nc3ccc(N4CCN(C)CC4)cc3OC)ncc2Cl)c1` belongs 42.4 ± 7.4%; to `Cc1nc(N)sc1-c1ccnc(Nc2ccc(N3CCOCC3)cc2)n1`, 74.97 ± 0.66%. The molecule `Cc1cc(C(=O)NOCCO)c(Nc2ccc(I)cc2F)n(C)c1=O` had a THP-1 cell loss of 100%. `Cc1cc(I)ccc1Nc1c(C(=O)NOCC2CC2)cc(F)c(F)c1F` yielded a THP-1 cell loss of 100%. As for `c1ccc(-c2n[nH]c3c2oc2ccccc23)cc1`, the figure is 9.81 ± 5.6%; as for `N#CC(=C(/N)Sc1ccccc1N)/C(C#N)=C(/N)Sc1ccccc1N`, 39.2 ± 23%.

Molecule `Cc1ccc2c(=O)c3ccccc3n(CCCN)c2c1C` yielded a THP-1 cell loss of 100%. Regarding `COc1cc2c(Oc3ccc(NC(=O)C4(C(=O)Nc5ccc(F)cc5)CC4)cc3F)ccnc2cc1OCCCN1CCOCC1`, the THP-1 cell loss amounted to 100%.

The molecule `COc1cc2c(N3CCN(C(=O)Nc4ccc(OC(C)C)cc4)CC3)ncnc2cc1OCCCN1CCCCC1` showed a THP-1 cell loss of 4.46 ± 6.3%.

`NS(=O)(=O)c1ccc(Nc2nc(OCC3CCCCC3)c3[nH]cnc3n2)cc1` gave a THP-1 cell loss of 0.876 ± 1.2%. To `O=C1NCCCc2c1oc1ccc(O)cc21` belongs 6.23 ± 8.8%; to `Cc1ccccc1C(=O)c1ccc(Nc2ccc(Br)cc2N)cc1Cl`, 16.5 ± 23%; to `O=c1c(-c2ccc(O)cc2)coc2cc(O)cc(O)c12` [Genistein], 4.45 ± 2.2%. To `Nc1[nH]nc2nc3ccccc3nc12` belongs 3.97 ± 5.6%.

Turning to `Cc1cc(C(=O)Nc2cc(Nc3ccc4c(/C=C/c5ccccn5)n[nH]c4c3)ccc2F)n(C)n1`, the THP-1 cell loss amounted to 54.6 ± 11%. With `COc1cc2c(Oc3ccc4[nH]c(C)cc4c3F)ncnc2cc1OCCCN1CCCC1` [Cediranib], the THP-1 cell loss turned out to be 91.7 ± 12%. `COc1cc2c(cc1OC)-c1[nH]nc(Nc3cccc(F)c3)c1C2` came in with a THP-1 cell loss of 27.5 ± 16%. The molecule `CC#CC(=O)Nc1ccc2ncnc(Nc3cccc(Br)c3)c2c1` returned a THP-1 cell loss of 89.6 ± 15%. As for `O=C1NC(=O)/C(=C/c2ccc(-c3ccc(F)cc3O)o2)S1`, the figure is 39.7 ± 23%.
